This note sets out measurements from PubChem BioAssay (NCATS).

Assay [1] has as its system Zika virus NS2B-NS3 protease (linked construct). Kind of assay: Primary screen NINDS Rhodamine qHTS for Zika virus inhibitors (AID 1347160). Also: nearly all actives have a fitted effect of over 55% in size. Also: potency is read from the fitted curve at half-maximal effect. In outline: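 Percent inhibition, normalized to uninhibited and enzyme-free controls, is fitted to a 4-parameter Hill equation. Fluorescence change comes from a 15-min cleavage of 1.5 microM bis-peptide Rhodamine110 substrate by 25 nM linked NS2B-NS3 at room temperature.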
Background: In qHTS, concentration-response curves come from the screen itself.

Assay [2] can be described thus: HPAF-II Cancer Cell Toxicity qHTS against the NCATS CANVASS Library (AID 1347346). Also: series mostly up to about 38 µM; nearly all actives have a fitted effect of over 55% in size. In outline:
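HPAF-II cells at 1000 cells/well were treated with an 11-point concentration series for 72 hours at 37 degrees C. Viability read by CellTiter-Glo luminescence.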

Assay [3] is described as follows: OV-SAHO Cancer Cell Toxicity qHTS against the NCATS CANVASS Library (AID 1347348). Also: series mostly up to about 38 µM; nearly all actives have a fitted effect of over 55% in size. An outline of the steps: (§1)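 Per well, 1000 cells; exposure 72 h with compound at 11 final concentrations; readout CellTiter-Glo luminescence.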
Assay [4] in a line: U-118MG Cancer Cell Toxicity qHTS against the NCATS CANVASS Library (AID 1347351). Also: series mostly up to about 38 µM. In outline:
as §1

Assay [5] in a line: COV-362 Cancer Cell Toxicity qHTS against the NCATS CANVASS Library (AID 1347352). Also: series mostly up to about 38 µM. In outline: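 Cells at 1000/well were given compound 4 h after plating in an 11-point series. Viability was read by CellTiter-Glo luminescence after 72 h at 37 degrees C.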
Assay [6] can be described thus: HEK293 18hr Apoptosis Induction qHTS against the NCATS CANVASS Library (AID 1347357). An outline of the steps: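 HEK293 cells (500 per well, DMEM with 10% FBS) were treated with natural products, incubated 18 hours at 37 degrees C, then caspase-3/7 activity was read by Caspase-Glo luminescence after 15 min at room temperature.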
Assay [7] can be described thus: HPAF-II 12hr Apoptosis Induction qHTS against the NCATS CANVASS Library (AID 1347358). In outline:
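HPAF-II cells, 500/well in DMEM + 10% FBS, exposed 12 hours at 37 degrees C to compound (11-point). Caspase-Glo 3/7 added for 15 min at room temperature; luminescence reflects caspase-3/7 activity.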

A short description of assay [8]: HEK293 24hr Apoptosis Induction qHTS against the NCATS CANVASS Library (AID 1347359). An outline of the steps: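 HEK293 cells (500/well, DMEM + 10% FBS) were exposed to compounds in an 11-point series for 24 hours at 37 degrees C, then caspase-3/7 activity was read by Caspase-Glo DEVD luciferase luminescence after 15 min.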
The nature of assay [9]: HPAF-II 18hr Apoptosis Induction qHTS against the NCATS CANVASS Library (AID 1347360). An outline of the steps: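 HPAF-II cells (500/well, DMEM + 10% FBS) were exposed to compounds for 18 hours at 37 degrees C. Caspase-3/7 activity was then read by Caspase-Glo 3/7 luminescence after 15 min at room temperature.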
Assay [10] can be described thus: HEK293 12hr Apoptosis Induction qHTS against the NCATS CANVASS Library (AID 1347361). In outline:
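Read-out: Caspase-Glo 3/7 luminescence (DEVD substrate), 15 min RT. Preceded by 12 h compound exposure of HEK293, 500 cells/well, 11-pt qHTS titration; doxorubicin titration as control.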

For assay [11], the target named is Luciferin 4-monooxygenase (Photinus pyralis) (UniProt P08659). Kind of assay: Firefly luciferase counterscreen qHTS: Assay Interference Panel against the NCATS CANVASS Library (AID 1347363). Also: series mostly up to about 57 µM. An outline of the steps:
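Purified P. pyralis luciferase was added to compounds (11-point series) preincubated 15 min at room temperature with substrate containing 0.013 mM D-luciferin and 0.013 mM ATP; luminescence was read after 5 min.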
On the technique in general: Counterscreens check selectivity or assay interference.

Assay [12] can be described thus: MCF7 Cancer Cell Toxicity qHTS against the NCATS CANVASS Library (AID 1347369). An outline of the steps: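 MCF7, 500 cells/well; cpds 11-pt qHTS; 72 hr, 37C/5% CO2; CellTiterGlo ATP luminescence.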
Assay [13] can be described thus: qHTS for ATAD5 Antagonist screened against the NCATS CANVASS Library (AID 1347370). Also: nearly all actives have a fitted effect of over 65% in size. Also: potency is read from the fitted curve at half-maximal effect. In outline:
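HEK293T cells with stably integrated ATAD5-luciferase reporter, 2000/well, 5 h attachment; compounds plus 10 µM 5-fluorouridine, 16 h at 37 °C. Luciferase luminescence read, with CellTiter-Fluor viability read first.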

The nature of assay [14]: J3T Cancer Cell Toxicity qHTS against the NCATS CANVASS Library (AID 1347371). An outline of the steps: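 J3T dog glioma cells, 500 per well, treated 72 h at 37C with compounds (11-point qHTS); viability from ATP content by CellTiterGlo luminescence; bortezomib titration as control.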
Assay [15] has as its target Nuclear receptor subfamily 1 group I member 3 (Homo sapiens) (UniProt Q14994). Kind of assay: qHTS for Constitutive Androstane Receptor (CAR) Antagonist screened against the NCATS CANVASS Library (AID 1347372).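 Also: cells stimulated with 50 nM CITCO agonist so inhibition reflects antagonism; series mostly up to about 46 µM.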 An outline of the steps:
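HepG2 cells stably carrying hCAR and a CYP2B6-2.2kb luciferase reporter were exposed to compounds plus 50 nM CITCO for 24hr at 37C. CAR activity was read by ONE-Glo luminescence, with viability measured first by CellTiter-Fluor.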

Assay [16] is described as follows: 10-beta competent E. coli microbial cell viability qHTS against the NCATS CANVASS Library (AID 1347376). Also: series mostly up to about 46 µM. In outline:
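10-beta competent E. coli (0.2 OD) were exposed overnight at 37C to compounds in an 11-point series. Viability was read as ATP-dependent BacTiter-Glo luminescence after 20 min at room temperature.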

Assay [17] can be described thus: qHTS for Inflammasome Signaling Inhibitors: IL-1-beta AlphaLISA screen against the NCATS CANVASS Library (AID 1347379).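 Also: human THP-1 cells primed with LPS then triggered with ATP.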 An outline of the steps: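 THP-1 cells pretreated 1 hr with compound (up to 57.5 uM final), then stimulated with LPS (250 ng/mL final) and ATP (1.25 mM final). Secreted IL-1B measured by AlphaLISA after 16 hr; glyburide as positive control.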
Assay [18] can be described thus: Inflammasome Signaling qHTS Counterscreen: IL-1-beta AlphaLISA counterscreen against the NCATS CANVASS Library (AID 1347381).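 Also: cell-free check with purified IL-1β in medium and no THP-1 cells; series mostly up to about 57 µM.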 An outline of the steps: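 Cell-free interference check: compounds added to medium spiked with 4 pg purified IL-1β. Anti-IL-1β acceptor beads (6 ug/mL) with 0.6 nM biotinylated antibody added for 1 h at RT, then streptavidin donor beads (24 ug/mL) for 30 min in the dark. AlphaLISA read at 680/615 nm.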

Assay [19] can be described thus: Cytotoxicity qHTS for assessment of Hepg2 cells membrane integrity screened against the NCATS CANVASS Library (AID 1347387). An outline of the steps: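 HepG2 cells (2000/well) attached overnight, then exposed 5 hr at 37C to compounds in an 11-point series (0.59 nM - 46 uM final). LDH release from damaged membranes read fluorometrically (CytoTox-ONE; 560/590 nm) after 10 min at room temperature.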

Assay [20] in a line: Vero-766 cells viability qHTS against the NCATS CANVASS Library: Counterscreen for Zika virus inhibition assay (AID 1347394). Also: series mostly up to about 46 µM; nearly all actives have a fitted effect of over 60% in size. In outline: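 Uninfected Vero 766 (African green monkey) cells, 1000/well, attached overnight, then exposed 72 h at 37C to compounds (11-point qHTS). Viability read by CellTiter-Glo luminescence; media-only wells served as 100% inhibition.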

Records with an inconclusive call do not appear. Activity calls are given as the source filed them. Calls follow the shape of the dose curve; as a rule, active = well fitted curve in the direction sought with a large enough effect; inconclusive = small, poorly fitted or top-dose-only effect, or another doubt; inactive = no such curve, though single readings can be large; an effect the other way counts as inactive or inconclusive. Numbered stars: 1 amine (or outer) side, 2 acyl side, 3 side chain; on linkers, the order of the positions; unused ones are H or OH. Square brackets hold non-standard residues; d marks the D form. Peptide text beside a SMILES is read from it. X1 = CCCCCCCCCC(=O)[C@H](C(=O)[*:2])[C@@H]1CNC(=O)[C@@H](N[*:1])CS1

Chain of Luciferin 4-monooxygenase (Photinus pyralis) (P08659 whole entry, looked up): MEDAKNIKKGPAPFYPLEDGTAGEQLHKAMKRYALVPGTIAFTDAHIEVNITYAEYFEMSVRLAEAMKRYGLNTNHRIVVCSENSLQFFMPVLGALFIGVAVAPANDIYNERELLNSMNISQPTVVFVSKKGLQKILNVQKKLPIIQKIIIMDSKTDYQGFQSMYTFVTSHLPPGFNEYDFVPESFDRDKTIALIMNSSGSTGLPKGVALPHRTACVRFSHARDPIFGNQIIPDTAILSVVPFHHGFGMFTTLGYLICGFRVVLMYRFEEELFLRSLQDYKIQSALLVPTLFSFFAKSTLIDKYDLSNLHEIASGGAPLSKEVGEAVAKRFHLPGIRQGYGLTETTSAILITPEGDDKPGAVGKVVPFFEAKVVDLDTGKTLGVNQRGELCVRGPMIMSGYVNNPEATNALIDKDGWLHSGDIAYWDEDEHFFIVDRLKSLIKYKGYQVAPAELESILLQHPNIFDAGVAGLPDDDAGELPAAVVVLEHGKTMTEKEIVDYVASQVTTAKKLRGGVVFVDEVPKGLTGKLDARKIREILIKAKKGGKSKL
Chain of Nuclear receptor subfamily 1 group I member 3 (Homo sapiens) (Q14994 whole entry, looked up): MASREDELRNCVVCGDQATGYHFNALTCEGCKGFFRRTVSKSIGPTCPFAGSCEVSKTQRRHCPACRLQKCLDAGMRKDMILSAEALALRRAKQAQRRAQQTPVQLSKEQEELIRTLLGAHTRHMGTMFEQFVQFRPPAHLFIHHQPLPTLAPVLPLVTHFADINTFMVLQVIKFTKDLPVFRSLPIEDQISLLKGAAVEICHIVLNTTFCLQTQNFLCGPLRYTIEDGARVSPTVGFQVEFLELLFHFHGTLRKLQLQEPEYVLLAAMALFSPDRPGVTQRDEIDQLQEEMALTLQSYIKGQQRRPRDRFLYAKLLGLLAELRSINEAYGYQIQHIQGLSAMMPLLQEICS

On to `O=C(O)Cc1c[nH]c2ccccc12`, for which the Potency result in assay [1], in assay [2], in [3], in assay [4], in assay [5] and in assay [6] was “inactive” in each case. For the same compound, the Potency entry in [7], in assay [8], in assay [9], in assay [10], in assay [11] and in assay [12] was “inactive” throughout. Further, the Potency entry in assay [13], in assay [14], in [15], in assay [17] and in [20] was “inactive” throughout. For the same compound, the result in [16], in assay [18] and in [19] was inactive.

As to `COc1ccc([C@@H]2c3cc(OC)c(OC)cc3C(=O)C(C)C2C)cc1OC` (stereo partly drawn), the Potency entry in [1], in assay [2], in assay [3], in assay [4], in assay [5] and in [6] was “inactive” in each case. Also, the Potency entry in [7], in assay [8], in [9], in [10], in assay [11] and in assay [12] was “inactive” in each case. Moreover, the Potency result in [14], in assay [15], in assay [17] and in assay [20] was “inactive” in each case. In assay [13], the Potency was 20.9 µM (active). Besides, the compound was classed as inactive in assay [16], in [18] and in assay [19].

Turning to `C[C@@H]1C[C@H]2C[C@]3(CCCCN3C)[C@@H]3C[C@H]2[C@H](C1)N(C)C3`, the Potency result in assay [1], in [2], in assay [3], in [4], in [5] and in [6] was “inactive” each time. For the same compound, the Potency result in assay [7], in assay [8], in assay [9], in assay [10], in assay [11] and in [12] was “inactive” in each case. Besides, the Potency result in assay [13], in assay [14], in [15], in [17] and in assay [20] was “inactive” in each case. Moreover, the result in assay [16], in assay [18] and in assay [19] was inactive.

Regarding `CO[C@@H]1[C@H](O)[C@@H](C)O[C@@H](OC[C@H]2/C=C/C=C/C(=O)C(C)C[C@H](C)C(O[C@@H]3O[C@H](C)CC4(OC(=O)O[C@@H]4C)C3O)[C@@H](C)/C=C/C(=O)OC2C)[C@@H]1OC` (stereo partly drawn), the Potency in assay [1] is 49.3 µM (active). Further, the Potency entry in [2], in assay [3], in assay [4], in assay [5], in assay [6] and in assay [7] was “inactive” throughout. Also, the Potency entry in [8], in [9], in [10], in [11], in [12] and in assay [14] was “inactive” each time. In addition, the Potency result in assay [15], in assay [17] and in assay [20] was “inactive” in each case. For the same compound, the call in [16], in assay [18] and in assay [19] was inactive.

In the case of `C=CC(C)(C)C(=O)[C@@H](C)[C@@H]1CC[C@](C)(C=C)O1`, the Potency result in assay [1], in [2], in [3], in [4], in [5] and in assay [6] was “inactive” each time. Moreover, the Potency result in [7], in [8], in assay [9], in assay [10], in assay [11] and in assay [12] was “inactive” in each case. The Potency result in assay [13], in [14], in [15], in assay [17] and in assay [20] was “inactive” throughout. Further, the result in assay [16], in [18] and in assay [19] was inactive.

On to `O=C(O)CC1OCc2c(O)cccc21` (stereo not drawn), for which the Potency result in assay [1], in assay [2], in assay [3], in assay [4], in [5] and in assay [6] was “inactive” in each case. Further, the Potency entry in [7], in assay [8], in assay [9], in assay [10], in assay [11] and in [12] was “inactive” throughout. In addition, the Potency entry in assay [13], in assay [14], in [15], in [17] and in assay [20] was “inactive” throughout. Also, the outcome in assay [16], in [18] and in assay [19] was inactive.

Take `C=C[C@]1(C)CC[C@@H]([C@H](C)C(=O)/C=C/C(C)C)O1`: the Potency result in assay [1], in [2], in assay [3], in [4], in assay [5] and in assay [6] was “inactive” throughout. The Potency entry in assay [7], in [8], in assay [9], in assay [10], in assay [11] and in [12] was “inactive” throughout. In addition, the Potency entry in assay [13], in [14], in [15], in assay [17] and in assay [20] was “inactive” in each case. The call in [16], in [18] and in [19] was inactive.

In the case of `C[C@@H]1O[C@@H](Oc2c(-c3ccc(O)cc3)oc3cc(O)cc(O)c3c2=O)[C@H](O)[C@H](O)[C@H]1O`, the Potency in assay [1] was 44 µM (active). The Potency entry in [2], in assay [3], in [4], in assay [5], in assay [6] and in [7] was “inactive” in each case. The Potency result in [8], in [9], in assay [10], in [11], in assay [12] and in assay [13] was “inactive” in each case. For the same compound, the Potency result in [14], in assay [15] and in assay [20] was “inactive” in each case. Besides, the compound was classed as inactive in assay [16], in assay [18] and in assay [19].

`CCCCCCCCCC(=O)[C@@H]1C(=O)N[C@@H](CC(C)C)C(=O)N[C@H](C)C(=O)N2CCC[C@H]2C(=O)N[C@@H](C(C)C)C(=O)N[C@H]2CS[C@H]1CNC2=O` (cyclo(L[dA]PV[X1])): in assay [1], the Potency was 4.4 µM (active). Moreover, the Potency result in assay [2], in assay [3], in [4], in assay [5], in assay [6] and in [7] was “inactive” in each case. The Potency result in assay [8], in [9], in [10], in [11], in assay [12] and in [13] was “inactive” throughout. The Potency entry in [14], in assay [15], in [17] and in [20] was “inactive” throughout. In addition, the call in [16], in assay [18] and in assay [19] was inactive.
